# Assay results: the supplement of paper PMC9925115
# Counter-ions that a name gives are not always drawn. ± gives the uncertainty stated by the source.
# System: FLX1
# Assay: cell viability z-score within plate (CellTiter-Glo), mean of 3 biological replicates; higher = higher viability relative to plate (less growth inhibition)
# Conditions: 2 µM; time (hr): 120
# Protocol: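 FLX1 fibrolamellar carcinoma cells (DNAJB1-PRKACA fusion), 600 cells/well in 384-well plates, treated with a Selleck kinase inhibitor library (L1200) at 2 uM for 5 days (120 hr); viability by CellTiter-Glo. A z-score was computed within each plate and averaged over three biological replicates.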
row,Compound,cell viability z-score within plate
1,O=c1ncn2nc(Sc3ccc(F)cc3F)ccc2c1-c1c(Cl)cccc1Cl,-3.62 ± 2.1
2,CN(C)Cc1cccc(N=C(c2ccccc2)c2c(O)[nH]c3cc(C(=O)N(C)C)ccc23)c1,0.69 ± 0.34
3,CCN1CCN(Cc2ccc(-c3cc4c(N[C@H](C)c5ccccc5)ncnc4[nH]3)cc2)CC1,0.278 ± 0.61
4,CNC(=O)c1ccccc1Nc1nc(Nc2ccc(N3CCOCC3)cc2OC)ncc1Cl,1.3 ± 1.2
5,CS(=O)(=O)CCNCc1ccc(-c2ccc3ncnc(Nc4ccc(OCc5cccc(F)c5)c(Cl)c4)c3c2)o1,0.842 ± 0.23
6,Cc1cc(Nc2cc(CN3CCOCC3)c3nc(C)c(Cc4ccc(Cl)cc4F)n3n2)n[nH]1,0.049 ± 0.54
7,COc1cc2ncnc(Nc3ccc(O)c(Br)c3)c2cc1OC,0.753 ± 0.38
8,O=C(Cc1ccc(-c2ccc(OCCN3CCOCC3)cc2)cn1)NCc1ccccc1,0.711 ± 0.45
9,CN1CCN(c2ccc(Nc3cc(-c4cccc(-n5ccc6cc(C7CC7)cc(F)c6c5=O)c4CO)cn(C)c3=O)nc2)CC1,-0.244 ± 0.38
10,Cc1ccc(NC(=O)c2ccc(CN3CCN(C)CC3)cc2)cc1Nc1nccc(-c2cccnc2)n1 [Imatinib Mesylate (STI571)],-1.25 ± 0.88
11,COc1cc2c(Nc3ccc(NC(=O)c4ccccc4)cc3)ncnc2cc1OCCCN1CCOCC1,0.281 ± 0.48
12,COc1cccc2cc(-c3nc([C@H]4CC[C@H](C(=O)O)CC4)n4ncnc(N)c34)[nH]c12,0.362 ± 0.51
13,Nc1nc(N)c(N=O)c(OCC2CCCCC2)n1,0.662 ± 0.19
14,CC(C)c1cnn2c(NCc3ccccc3)cc(NCCCCCCN)nc12,0.577 ± 0.3
15,N#CCNC(=O)c1ccc(-c2ccnc(Nc3ccc(N4CCOCC4)cc3)n2)cc1 [Momelotinib (CYT387)],-1.97 ± 1
16,COc1cc2c(Oc3ccc(NC(=O)C4(C(=O)Nc5ccc(F)cc5)CC4)cc3F)ccnc2cc1OCCCN1CCOCC1,-0.77 ± 2.3
17,C=CC(=O)Nc1cc(Nc2nccc(-c3cn(C)c4ccccc34)n2)c(OC)cc1N(C)CCN(C)C [Osimertinib (AZD9291)],-0.225 ± 0.34
18,COCC(=O)NC/C=C/c1ccc2ncnc(Nc3ccc(Oc4ccc(C)nc4)c(C)c3)c2c1,-0.356 ± 0.16
19,Clc1ccc(C2(c3ccc(-c4cn[nH]c4)cc3)CCNCC2)cc1,0.815 ± 0.24
20,Cc1[nH]c(/C=C2\C(=O)Nc3ccc(S(=O)(=O)N(C)c4cccc(Cl)c4)cc32)c(C)c1C(=O)N1CCN(C)CC1,-0.214 ± 0.72

row,Compound,cell viability z-score within plate
1,CNC(=O)c1cc(Oc2ccc(NC(=O)Nc3ccc(Cl)c(C(F)(F)F)c3)c(F)c2)ccn1 [Regorafenib (BAY 73-4506)],2 ± 0.81
2,Cc1cc(N2CCOCC2)cc2[nH]c(-c3c(NC[C@@H](O)c4cccc(Cl)c4)cc[nH]c3=O)nc12,-0.387 ± 0.41
3,CN1CCN(C2CCN(C(=O)Nc3cc(Oc4ccc(NC(=O)C5(C(=O)Nc6ccc(F)cc6)CC5)c(F)c4)ccn3)CC2)CC1 [Golvatinib (E7050)],0.521 ± 0.14
4,CCc1cccc(CC)c1NC(=O)N1Cc2[nH]nc(NC(=O)c3ccc(N4CCN(C)CC4)cc3)c2C1,-0.62 ± 0.28
5,Cc1cnc(Nc2ccc(N3CCN(C)CC3)cc2)nc1Nc1cccc(S(=O)(=O)NC(C)(C)C)c1,0.0181 ± 0.39
6,CCc1nc(-c2cccc(C)c2)c(-c2ccnc(NC(=O)c3ccccc3)c2)s1,0.996 ± 0.36
7,CO[C@H]1C[C@@H]2CC[C@@H](C)[C@@](O)(O2)C(=O)C(=O)N2CCCC[C@H]2C(=O)O[C@H]([C@H](C)C[C@@H]2CC[C@@H](OC(=O)C(C)(CO)CO)[C@H](OC)C2)CC(=O)[C@H](C)/C=C(\C)[C@@H](O)[C@@H](OC)C(=O)[C@H](C)C[C@H](C)/C=C/C=C/C=C/1C,-0.0698 ± 1.1
8,COc1ccc(-c2ccc3ncc4c(c3c2)n(-c2ccc(N3CCNCC3)c(C(F)(F)F)c2)c(=O)n4C)cn1,0.514 ± 0.38
9,CCn1c2ccccc2c2cc(Nc3ccnc(NCCCN4CCOCC4)n3)ccc21,1.38 ± 0.26
10,CC1(COc2ccc3c(c2)ncn3-c2ccc3cccc(N4CCC(N)CC4)c3n2)COC1,0.0444 ± 0.77
11,CNCc1ccc(-c2cc(-c3nc(-c4ccc(S(=O)(=O)C(C)C)cc4)cnc3N)on2)cc1,0.59 ± 0.39
12,Cc1cc(CS(=O)(=O)c2ccccc2)cc(OCc2ccc(CN3CCC[C@@H]3CO)cc2)c1,0.378 ± 0.24
13,CN1CCC(CNc2ccc3ncc(-c4cccc(OC(F)(F)F)c4)n3n2)CC1 [SGI-1776 free base],0.436 ± 0.2
14,NC(=O)Nc1sc(-c2ccc(F)cc2)cc1C(N)=O,-0.156 ± 0.51
15,O=S(=O)(NCCNC/C=C/c1ccc(Br)cc1)c1cccc2cnccc12,-2.86 ± 1.5
16,CNC(=O)c1cccc(-c2ccc3c(N4CCOC[C@@H]4C)nc(N4CCOC[C@@H]4C)nc3n2)c1 [Vistusertib (AZD2014)],-0.936 ± 1.4
17,COc1ccc(-c2ccc3c(N4CCOCC4)nc(N4C[C@@H](C)O[C@@H](C)C4)nc3n2)cc1CO,0.495 ± 0.19
18,Oc1cc(O)cc(/C=C/c2ccc(O)c(O)c2)c1 [Piceatannol],-0.333 ± 0.2
19,"C[C@H](Nc1ncnc2nc[nH]c12)c1cc2cccc(Cl)c2c(=O)n1-c1ccccc1 [Duvelisib (IPI-145, INK1197)]",0.585 ± 0.95
20,Cc1[nH]c(/C=C2\C(=O)Nc3ccc(S(=O)(=O)Cc4c(Cl)cccc4Cl)cc32)c(C)c1C(=O)N1CCC[C@@H]1CN1CCCC1,0.00363 ± 0.67
